In PubChem BioAssay AID1460 (National Center for Advancing Translational Sciences (NCATS), 2008):
In all, about 270,000 compounds went through this assay and about 5,800 (2.1%) were called active. Inconclusive results (about 16%) are left out. The call rests on the fitted dose curve; in most records, active means well fitted inhibition curve with a large enough effect; inconclusive means small, poorly fitted or top-dose-only effect; inactive means flat fitted curve, though single readings scatter. Shown is part of a subset that was picked to be rich in actives.
Further: nearly all actives have a fitted effect of over 55% in size.
On the % scale 0 is the no-effect control and ±100 the full control effect; potency means the concentration at half of the fitted maximal effect.

What follows are compounds tested against Microtubule-associated protein tau (Homo sapiens) (UniProt P10636) (assay: qHTS for Inhibitors of Tau Fibril Formation, Thioflavin T Binding). Settings: recombinant tau K18 P301L (four-repeat tau fragment), heparin-induced fibrillization, ThT fluorescence; series mostly up to 57.4 µM; activity, negative = inhibition: at the top concentration.
Chain of Microtubule-associated protein tau (Homo sapiens) (P10636 561-689 P618L limits assumed): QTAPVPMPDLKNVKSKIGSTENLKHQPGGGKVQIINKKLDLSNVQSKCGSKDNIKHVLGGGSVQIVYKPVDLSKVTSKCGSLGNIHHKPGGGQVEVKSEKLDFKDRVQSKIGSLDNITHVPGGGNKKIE
Summary of the method: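 Tau K18 P301L fragment (15 uM unlabeled plus 0.24 uM Alexa 594-labeled) in 100 mM sodium acetate pH 7 with compound, fibrillization induced by 20 uM heparin for 6 hr at 37 C. Thioflavin T (30 uM) added, fluorescence read after 1 hr (ex 450, em 510 nm).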
`Nc1ccccc1Sc1ccc(C(F)(F)F)cc1[N+](=O)[O-]` was tested, and the “activity, negative = inhibition” value was -12.6% (inactive).
In the case of `COc1ccc(-c2ccc(=O)n(CC(=O)Nc3ccc(Br)cc3F)n2)cc1`, the “activity, negative = inhibition” value is reported as -0.585% (inactive).
In the case of `CC1Cc2cc(S(=O)(=O)CCC(=O)NCc3ccc(Cl)cc3)ccc2N1C(=O)C1CC1` (stereo not given), the “activity, negative = inhibition” value is reported as 6.6% (inactive).
For `Cc1ccc(Cl)cc1NC(=O)C(C)n1nnc2sc(-c3ccccc3)cc2c1=O` (stereo not given), the Potency was 17.8 µM (active).
`CC1=CC(C)(C)N(C(=O)CSc2nnc(-c3ccccc3)o2)c2ccc(C)cc21` was tested, and the “activity, negative = inhibition” value was -11.5% (inactive).
With `Clc1cccc(-n2ncc3c(NCCc4ccccc4)ncnc32)c1` the “activity, negative = inhibition” value was -9.03% (inactive).
With `Cc1ccc(S(=O)(=O)c2c(Nc3cccc(Cl)c3)sc(C(=O)c3ccc4c(c3)OCO4)c2N)cc1` the “activity, negative = inhibition” value was -3.94% (inactive).
In the case of `COC(=O)c1ccc(NC(=O)c2cc(S(=O)(=O)N3CCC(C)CC3)cn2C)cc1`, the “activity, negative = inhibition” value is reported as 7.77% (inactive).
`CCOc1ccc(NC(=O)c2cn(C3CCCCC3)c(=O)c3c2c2ccccc2n3C)cc1` was tested, and the “activity, negative = inhibition” value was -9.2% (inactive).
With `CC(C)(C)c1ccc(S(=O)(=O)Nc2ccc(O)c(Sc3nc4ccccc4s3)c2)cc1` the “activity, negative = inhibition” value was -17.4% (inactive).
For `CCOC(=O)N1CCc2c(sc3c2C(=O)NC(c2ccccc2F)N3)C1` (stereo not given), the “activity, negative = inhibition” value was -16.9% (inactive).
For `O=C(NCc1ccccc1)c1cccc(NC(=O)N2CCSc3ncccc32)c1`, the “activity, negative = inhibition” value was 5.68% (inactive).
For `COc1c(O)ccc2c1CN1CCc3cc4c(cc3C1C2)OCO4` (stereo not given), the Potency was 22.4 µM (active).
In the case of `COc1ccc2c(Sc3ccc(C)cc3)c(C(=O)NC(C)c3ccccc3)[nH]c2c1` (stereo not given), the “activity, negative = inhibition” value is reported as 2.48% (inactive).
For `CC(=O)N1c2ccc(S(=O)(=O)N3CCCCCC3)cc2CC1C(=O)NCc1ccccc1C` (stereo not given), the “activity, negative = inhibition” value was -5.53% (inactive).
With `COc1cccc(-c2cc(C(=O)Nc3ccc(C)cc3)[nH]n2)c1` the “activity, negative = inhibition” value was 16.5% (inactive).
In the case of `CC(Nc1ccc(-c2nc(-c3ccco3)no2)cc1[N+](=O)[O-])c1ccccc1` (stereo not given), the “activity, negative = inhibition” value is reported as -14.2% (inactive).
`N#C/C(=C\c1ccc(N2CCOCC2)o1)C(=O)N1CCOCC1` was tested, and the “activity, negative = inhibition” value was -14.6% (inactive).
With `COC(=O)CSc1nc(C)c2ccc(OC)cc2n1` the “activity, negative = inhibition” value was -5.41% (inactive).
`Cc1ccc(C)c(CNC(=O)c2cc3ccccn3n2)c1` was tested, and the “activity, negative = inhibition” value was -8.43% (inactive).
With `CC(C)(C)c1ccc(C(=O)Nc2ccc3c(c2)CCCN3C(=O)c2cccs2)cc1` the “activity, negative = inhibition” value was -12.8% (inactive).
With `COc1ccccc1CNC(=O)C(=O)NCC(c1ccco1)S(=O)(=O)c1ccc(F)cc1` (stereo not given) the “activity, negative = inhibition” value was -8.71% (inactive).
In the case of `CSc1ccc(S(=O)(=O)NC2CCCCC2)cc1`, the “activity, negative = inhibition” value is reported as -14.1% (inactive).
For `CCS(=O)(=O)c1cc([N+](=O)[O-])c(Sc2ccccc2N)s1`, the Potency was 10 µM (active).
With `C=CS(=O)c1sc(Cl)c(N2CCOCC2)c1[N+](=O)[O-]` (stereo not given) the Potency was 8.91 µM (active).
`O=C1N/C(=C/c2cccs2)C(=O)N1Cc1ccc(F)cc1` was tested, and the “activity, negative = inhibition” value was 4.61% (inactive).
In the case of `Oc1c(C=Nc2cccc3nsnc23)ccc2ccccc12`, the Potency is reported as 2.24 µM (active).
With `COc1cc(/C=C(\C#N)c2nc3c(s2)CC(C)CC3)ccc1O` (stereo not given) the Potency was 12.6 µM (active).
For `Cc1noc2ncnc(NCc3ccccc3Cl)c12`, the “activity, negative = inhibition” value was -8.51% (inactive).
`CCn1cc(C(=O)OCC(=O)Nc2cc(C)cc(C)c2)c(=O)c2ccc(C)nc21` was tested, and the “activity, negative = inhibition” value was -9.74% (inactive).
In the case of `Cc1c(/C=N/N2C(=O)C3C4C=CC(C4)C3C2=O)c2ccccc2n1C` (stereo not given), the “activity, negative = inhibition” value is reported as -16.2% (inactive).
For `COCCCNC(=O)c1ccc(NC(=O)c2nsc3ccccc23)cc1`, the “activity, negative = inhibition” value was -4.75% (inactive).
In the case of `CC(=O)Nc1cccc(/C(C)=N/NC(=O)c2ccccc2Cl)c1`, the “activity, negative = inhibition” value is reported as -7.39% (inactive).
With `CCOc1cc2[nH]c(=O)n(Cc3ccc(C(=O)NCCN(CC)CC)cc3)c(=O)c2cc1OCC` the “activity, negative = inhibition” value was 6.18% (inactive).
`COc1ccc(NC(=O)CSc2nccn2Cc2ccc3c(c2)OCO3)cc1` was tested, and the “activity, negative = inhibition” value was -11.5% (inactive).
For `Cc1c(-c2nc(-c3ccc4c(c3)OCO4)no2)nnn1-c1ccc(Br)cc1F`, the “activity, negative = inhibition” value was -17.8% (inactive).
`O=C1Nc2ccc(Br)cc2/C1=N/N=C/C1=C(N2CCOCC2)C(=C\c2ccccc2)/CC1` was tested, and the Potency was 4.47 µM (active).
In the case of `CN(C)c1ccc(N/C=C/C(=O)C(F)(F)F)cc1`, the Potency is reported as 10 µM (active).
For `COc1ccc(NC(=O)CCCc2nnc3n(CCC(C)C)c(=O)c4sccc4n23)c(OC)c1`, the “activity, negative = inhibition” value was -4.84% (inactive).
`CC(C)CNc1ncnc2c1nnn2C` was tested, and the “activity, negative = inhibition” value was -0.799% (inactive).
`CCc1c(C)sc(NC(=O)/C=C/c2ccc3c(c2)OCO3)c1C(=O)OC` was tested, and the “activity, negative = inhibition” value was 8.02% (inactive).
With `O=C(CCl)NNc1cccc(Cl)n1` the Potency was 14.1 µM (active).
In the case of `Cc1nc2ccccc2nc1N/N=C/c1ccc(O)cc1O`, the Potency is reported as 14.1 µM (active).
In the case of `CC(CC(=O)N1CCN(c2ccccc2)CC1)c1ccccc1` (stereo not given), the “activity, negative = inhibition” value is reported as -1.05% (inactive).
For `Cc1ccc2sc(NNC(=O)c3ccc4c(c3)OCCO4)nc2c1C`, the Potency was 12.6 µM (active).
`CCOC(=O)c1cnc2c(C)cc(C)cc2c1Nc1ccc(N2CCOCC2)cc1` was tested, and the Potency was 11.2 µM (active).
In the case of `S=C(NCCc1ccccc1)N1CCCCC1`, the “activity, negative = inhibition” value is reported as -8.68% (inactive).
For `Cc1ccc2c(c1)-c1c(cnn1CC(=O)Nc1ccccc1C#N)CO2`, the “activity, negative = inhibition” value was -7.6% (inactive).
`CC(=O)Nc1ccc(S(=O)(=O)N2CCN(c3ccccc3)CC2)cc1` was tested, and the “activity, negative = inhibition” value was -2.11% (inactive).
`Cc1ccc(C(=O)CC2(O)C(=O)N(CCc3ccccc3)c3ccc(Br)cc32)cc1` (stereo not given) was tested, and the “activity, negative = inhibition” value was -9.21% (inactive).
